Source: PubChem
Rows were chosen to be rich in hits. Some 5.5% of all compounds tested hit in one or more screens of this group.
Six1-Eya2 inh = blocks human Six1 binding to Eya2 | AlphaScreen GST-Six1/His-Eya2 binding, biochemical; active compounds read low | activity change, % (no concentration beside the values) | 360,000 compounds, 0.56% hits; in the data active means activity change below about -65%; inconclusive means mostly about -30% to -63%; further: on the % scale 0 is the no-effect control and ±100 the full control effect
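Compounds are tested against tagged Six1 and Eya2 proteins bridged by glutathione donor and nickel acceptor beads; after a one-hour incubation at 37 °C without light, AlphaScreen emission is recorded.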
Gal4-VP16 FLuc = Gal4-VP16 reporter inhibition counter-screen. 310,000 compounds, 3.5% hits. Drosophila S2 Gal4-VP16 UAS-luciferase, luminescence, 20 h. Potency, µM (titrated, usually from 53.6 µM), inactives show at the top dose activity, negative = inhibition, most hits filed as inhibitors;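 further: Gal4-VP16 expression switched on by copper sulfate through the metallothionein promoter; potency means the concentration at half of the fitted maximal effect; on the % scale 0 is the no-effect control and ±100 the full control effect; nearly all actives have a fitted effect of over 50% in size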
MBNL1-CUG inh = blocks human MBNL1 binding to CUG repeat RNA; 280,000 compounds, 0.036% hits; Potency, µM (titrated, usually from 57.5 µM), for inactives: at the top dose activity change, negative = inhibition, actives largely listed as inhibitors; TR-FRET MBNL1-His/biotin-(CUG)12 binding, 665/545 ratio; Q9NR56; AID 2675; active means well fitted inhibition curve with a large enough effect in the signal ratio, with a control signal flat, not every such curve was filed as active; inconclusive means small, poorly fitted or top-dose-only effect, or effect the other way, or a change in a side signal; inactive means no such curve, though single readings can be large or run the other way; the % refers to the signal ratio; further: potency means the concentration at half of the fitted maximal effect; on the % scale 0 is the no-effect control and ±100 the full control effect
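TR-FRET readout: Ex 340 nm, 665/545 nm emission ratio, normalized to buffer-only (basal) and MBNL1-(CUG)12 controls. Complex of MBNL1-His with Biotin-(CUG)12, compounds 92 nM–58 uM, incubated 60 min at room temperature.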
CtBP-E1A blk = CtBP/E1A binding inhibition; AlphaScreen GST-E1A/His-CtBP binding, 1536-well; active compounds read low; activity change, % (no concentration beside the values); 340,000 compounds, 0.49% hits; in the data active means activity change below about -65%; inconclusive means mostly about -30% to -63%; further: on the % scale 0 is the no-effect control and ±100 the full control effect
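Steps: dispense buffer (Tris pH 8.0, NaCl 300 mM, TCEP 1 mM, BSA, Tween 20); add 5X protein mix (GST-E1A, His-CtBP, 125 nM each); pin 23 nL compound; 2 h at 37 °C, dark; add 5X beads (50 ug/mL); 1 h; read.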
RORg inh = blocks mouse ROR gamma transcriptional activity | Drosophila S2 Gal4-RORgamma UAS-luciferase reporter, 20 h | AID 2551 | P51450 | Potency, µM (highest dose often 53.6 µM), without a hit: at the top dose activity change, negative = inhibition, hits mostly inhibitors | 310,000 compounds, 5.4% hits; further: potency means the concentration at half of the fitted maximal effect; on the % scale 0 is the no-effect control and ±100 the full control effect; nearly all actives have a fitted effect of over 60% in size
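Schneider cells (Drosophila), stable Gal4 DBD–ROR gamma + UAS-luc; 1 hr cmpd preincubation; Cu2+ induction 700 uM final; 20 hr ambient; luminescence.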
CBFb RUNX1 block = inhibitors of human CBF-beta and RUNX1 interaction; Q01196+Q13951; AlphaScreen CBFb-His/RUNX1-biotin binding, biochemical; Potency, µM (titrated, usually from 59.8 µM), for inactives: at the highest dose activity, negative = inhibition, actives largely listed as inhibitors; 230,000 tested, under 10 active; AID 1477; further: % of control where 0% means no effect
Target sequence (Q01196 whole entry, looked up): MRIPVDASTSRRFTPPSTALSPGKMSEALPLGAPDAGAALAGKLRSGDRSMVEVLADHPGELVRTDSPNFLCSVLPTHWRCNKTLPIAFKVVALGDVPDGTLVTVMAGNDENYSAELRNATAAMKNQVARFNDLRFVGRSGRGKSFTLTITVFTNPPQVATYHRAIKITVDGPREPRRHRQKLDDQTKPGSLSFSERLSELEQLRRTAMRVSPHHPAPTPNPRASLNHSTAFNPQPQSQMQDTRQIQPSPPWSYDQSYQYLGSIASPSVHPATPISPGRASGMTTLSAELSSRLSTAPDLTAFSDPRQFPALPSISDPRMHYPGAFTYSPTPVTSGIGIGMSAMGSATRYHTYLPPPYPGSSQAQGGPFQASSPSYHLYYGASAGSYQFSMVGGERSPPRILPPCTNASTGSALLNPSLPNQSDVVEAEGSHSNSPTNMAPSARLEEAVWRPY
Target sequence (Q13951 whole entry, looked up): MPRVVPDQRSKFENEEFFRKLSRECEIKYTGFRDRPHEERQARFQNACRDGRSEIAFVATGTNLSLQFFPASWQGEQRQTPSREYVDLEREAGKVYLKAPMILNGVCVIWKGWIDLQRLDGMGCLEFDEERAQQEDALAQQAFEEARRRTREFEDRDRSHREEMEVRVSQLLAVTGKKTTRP
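Room-temperature protein-protein interaction test with 30 nM each of His-tagged CBF-beta and biotinylated RUNX1, 15 min with compound, then 90 min with nickel plus streptavidin beads. Signal read in AlphaScreen mode.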
Active calls of the source: *; ? = inconclusive; . = no result given; [ ] = remark or other dose. Unless noted, the call rests on the fitted dose curve; in most records, active means well fitted curve in the direction sought with a large enough effect; inconclusive means small, poorly fitted or top-dose-only effect, or another doubt; inactive means no such curve, though single readings can be large; an effect the other way counts as inactive or inconclusive.

SMILES | Six1-Eya2 inh | Gal4-VP16 FLuc | MBNL1-CUG inh | CtBP-E1A blk | RORg inh | CBFb RUNX1 block
Cc1noc(C)c1COc1ccccc1C(=O)N(C)Cc1ccc(C(C)(C)C)cc1 | 2.8 | . | . | . | . | .
O=C(COC(=O)c1cc(S(=O)(=O)N2CCOCC2)c(Cl)cc1Cl)c1ccc[nH]1 | -1.0 | . | . | -6.9 | . | .
CC1CCN(C(=S)NC(=O)c2ccccc2)CC1 | -5.2 | 4.47µM* | -1.6% | 4.6 | 2.82µM* | -0.6%
O=C(N/N=C/c1ccc[nH]1)c1ccncc1 | -8.1 | ? | 8.9% | -6.2 | 20µM* | -4.0%
O=C1C(Cl)=C(NC(=O)c2ccccc2)C(=O)C(Cl)=C1NC(=O)c1ccccc1 | -72.6* | ? | 4.7% | -11.2 | 7.08µM* | .
COc1ccccc1C/C(N)=N/OC(=O)/C=C/c1ccccc1 | 12.5 | -25.9% | 20.7% | -7.3 | 5.62µM* | 25.7%
S=c1[nH]nc(COc2ccccc2)n1/N=C/C=C/c1ccccc1 | -8.8 | 4.47µM* | 14.3% | -1.9 | ? | -20.3%
Cn1cccc1/C=N/NC(=O)c1cccc(OC(F)(F)C(F)F)c1 | -8.5 | ? | 3.2% | -9.6 | 10µM* | -14.6%
CN(C)c1ccc(/C=C2\SC(=O)N(CCc3nnc(N)s3)C2=O)cc1 | -1.1 | 4.47µM* | ? | 4.0 | 2.51µM* | -4.9%
C=CCS/C(N)=N\N=C\c1cc(Br)cc([N+](=O)[O-])c1O | 0.1 | 3.16µM* | . | -8.0 | 0.316µM* | ?
COc1cccc(/C=C/C(=O)Nc2ccc3nc4n(c(=O)c3c2)CCCC4)c1OC | ? | ? | ? | -78.1* | 17.7% | -2.7%
S=C1NC[C@H](CC2CCCCC2)N1CCc1cccc2ccccc12 | -9.8 | 0.631µM* | -6.4% | -3.3 | 0.251µM* | 1.0%
COc1ccc(CCN(Cc2ccccn2)C(=S)Nc2ccccc2Cl)cc1OC | -0.1 | ? | -8.0% | -1.6 | 10µM* | -6.6%
CCOc1cc(/C=C2\CN(C)C/C(=C\c3ccc(O)c(OCC)c3)C2=O)ccc1O | -7.3 | ? | -4.0% | 0.0 | ? | .
CN1CCN(C(=S)NC(=O)c2cccc([N+](=O)[O-])c2)CC1 | 8.6 | 1.26µM* | ? | 7.3 | 1µM* | .
CCOc1ccc(C(=O)NCC(=O)OCCN2C(=O)c3ccccc3C2=O)cc1OCC | 3.9 | . | . | 2.7 | . | .
O=c1[nH]c2c(oc3ccccc32)c(=O)n1Cc1ccccc1 | -8.0 | 14.2% | -0.2% | -10.6 | 0.3% | .
CCOC(=O)CSc1ccc(-c2nc3ccccc3[nH]2)cn1 | -2.0 | 6.5% | 3.7% | -6.0 | 3.0% | 6.0%
CS(=O)(=O)N1c2ccccc2[C@]2(Br)C[C@H]3C(=O)N[C@@H](Cc4ccccc4)C(=O)N3[C@H]12 | -3.3 | . | . | 0.0 | . | .
C/C(=N\Nc1nc(C)cc(-c2ccccc2)n1)c1cccc(N)c1 | 7.6 | 15.8µM* | 5.8% | . | 11.2µM* | .
COc1cccc(C(=O)NC(=S)Nc2cccnc2)c1 | -0.5 | -25.3% | -0.5% | 2.6 | ? | 2.3%
N#Cc1cccc2c1-c1ccccc1/C2=N/NC(N)=O | ? | -22.1% | ? | -27.1 | -13.1% | .
Cc1cc(N2CCC(C)CC2)nc(-c2ccccc2O)n1 | 19.3 | -4.8% | 9.2% | 7.5 | 6.7% | ?
CCC(C)c1ccc(S(=O)(=O)N2CCN(C(C)C(=O)NC3CCCC3)CC2)cc1 (configuration not stated) | -3.3 | . | . | 15.0 | . | .
CC(C)(C)c1ccc(NC(=S)NCCc2ccccn2)cc1 | 0.0 | ? | -1.9% | 3.8 | 0.501µM* | -15.6%
SMILES | Six1-Eya2 inh | Gal4-VP16 FLuc | MBNL1-CUG inh | CtBP-E1A blk | RORg inh | CBFb RUNX1 block
O=C(CSc1ccc(-c2ccccn2)nn1)NCc1ccc(F)cc1 | -81.0* | 24.8% | 5.5% | -65.8* | -17.6% | .
CC1(C)S/C(=N/N=C/c2cccs2)NC1=O | -10.0 | 5.01µM* | 16.6% | -9.4 | 0.794µM* | -4.0%
COC(=O)NNC(=S)Nc1ccc(Br)cc1 | 15.6 | -14.6% | 1.0% | 0.9 | 14.1µM* | 16.0%
O=C(Nc1ccc(NC(=O)c2ccc3c(c2)OCCO3)cc1)c1ccccc1 | 2.7 | -5.4% | 2.0% | 0.0 | ? | .
OC(c1ccccc1)c1nccc2ccccc12 (configuration not stated) | 4.5 | -11.3% | 3.3% | 0.0 | 12.6µM* | 15.3%
CCOc1cccc(C(=O)Nc2ccccc2C(=O)N2CCN(C)CC2)c1 | 12.1 | 1.1% | 2.3% | -0.5 | -19.9% | .
Cc1noc(C)c1COC(=O)c1ccc(F)c(S(=O)(=O)N2CCOCC2)c1 | 4.0 | . | . | 1.5 | . | .
COc1ccc(CNc2ncnc3ccc(-c4c(C)noc4C)cc23)c(OC)c1 | . | -2.5% | . | . | ? | .
O=C(Nc1ccccc1C(=O)N1CCCCC1)c1ccccc1C(F)(F)F | 3.6 | -6.7% | -0.9% | 1.1 | -11.4% | .
O=C(O)CCCc1nc(-c2ccc(Cl)cc2)no1 | 1.7 | ? | -7.7% | -1.4 | 0.355µM* | -1.3%
COc1cccc2c1OC1(N3CCOCC3)CCCCC1C2C[N+](=O)[O-] (configuration not stated) | -0.1 | . | . | -1.2 | . | .
O=C(C1CCCCC1)N1C[C@@H](O)[C@H](n2cc(C3CC3)nn2)C[C@@H]1c1ccc(Cl)cc1 | 4.0 | . | . | 4.4 | . | .
O=C(Nc1ccc(Cl)cc1)N[C@H]1CC[C@H](CCn2cc(-c3ccccc3F)nn2)O[C@@H]1CO | 4.8 | . | . | 4.0 | . | .
Cc1cc(C)n(CCC(=O)N/N=C/c2c(O)ccc3ccccc23)n1 | -88.8* | ? | 12.3% | . | 1.12µM* | -10.0%
CCOC(=O)N1CCN(C(=S)NC(=O)C2CCCC2)CC1 | -5.6 | -7.5% | -7.2% | 1.1 | -34.7% | 7.9%
NCCCCCCN | . | 10.8% | . | . | 9.2% | 14.4%[21.7 µM]
